# LANA-H2B inh – blockers of LANA interaction with H2A/H2B – biochemical, FP readout, HTS, primary screen; cell-free LANA-H2A/H2B peptide, fluorescence polarization; inhibition, % (concentration not given with the values); Protein LANA1 (Human herpesvirus 8 type P (isolate GK18)), Q9QR71; hit rate 0.6% among 320,000; in the data active = inhibition mostly above about 10%, no sharp cut-off; inactive = mostly below about 6.7%
# Keap1-Nrf2 PPI – Keap1-Nrf2 protein-protein interaction inhibitors, primary screen, biochemical, fluorescence polarization, single point; Kelch-like ECH-associated protein 1 (Homo sapiens), Q14145; hit rate 0.15% among 340,000; inhibition, % at 9.4 µM; Keap1 Kelch-Nrf2 peptide fluorescence polarization, 1536-well; in the data active = inhibition above about 12%;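 note: human Keap1 Kelch domain with fluorescein labeled Nrf2 9mer peptide probe; 0% = neutral control wells and 100% = peptide positive control; higher means more block of Keap1 binding to Nrf2 peptide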
# Target sequence (Q14145 whole entry, looked up, the tested form may be a part): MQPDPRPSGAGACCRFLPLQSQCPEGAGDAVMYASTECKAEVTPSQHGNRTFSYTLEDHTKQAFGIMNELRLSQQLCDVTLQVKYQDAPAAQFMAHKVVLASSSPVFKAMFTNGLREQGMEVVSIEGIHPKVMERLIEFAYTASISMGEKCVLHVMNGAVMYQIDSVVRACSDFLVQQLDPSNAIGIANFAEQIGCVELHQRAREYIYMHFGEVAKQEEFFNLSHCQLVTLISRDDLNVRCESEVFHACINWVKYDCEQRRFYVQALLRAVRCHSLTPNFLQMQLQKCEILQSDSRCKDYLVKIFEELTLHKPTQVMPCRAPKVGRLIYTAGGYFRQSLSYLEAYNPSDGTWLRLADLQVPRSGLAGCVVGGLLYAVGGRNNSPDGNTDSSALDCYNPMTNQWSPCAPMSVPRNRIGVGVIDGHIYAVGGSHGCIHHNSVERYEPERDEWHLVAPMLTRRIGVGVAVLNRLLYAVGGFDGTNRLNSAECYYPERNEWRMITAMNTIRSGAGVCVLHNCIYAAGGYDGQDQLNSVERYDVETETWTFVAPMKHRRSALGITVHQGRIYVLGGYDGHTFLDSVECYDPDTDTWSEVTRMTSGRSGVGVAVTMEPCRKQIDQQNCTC
# RTF Ca sens inh – cardiac RTF calcium sensitivity inhibitors, primary screen, biochemical, IANBD-TnC fluorescence, EC70 calcium. IANBD-labeled cardiac RTF, Ca2+ fluorescence. inhibition, % at 7.15 µM. hit rate 0.12% among 340,000. AID 493244, 2011;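 active = inhibition above the mean inhibition of all tested compounds plus 3 SD, cut at about 17% in these data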;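 note: assay run at fixed EC70 calcium of 1.6 mM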
# cardiac RTF act – cardiac RTF calcium sensitivity activators, primary screen, biochemical, IANBD-TnC fluorescence, EC20 calcium; Troponin I, cardiac muscle (Homo sapiens) + Troponin T, cardiac muscle (Homo sapiens) + …; IANBD-labeled TnC RTF fluorescence at EC20 calcium; 0% EC20 calcium, 100% full calcium; activation, % at 7.2 µM; hit rate 0.24% among 340,000; AID 493008, 2010;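 active = activation above the mean over all tested compounds plus 3 SD, cut at about 30% in these data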;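 note: rise in fluorescence read as greater calcium sensitivity of cardiac thin filaments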
# LANA DNA inh – inhibitors of KSHV C-LANA binding to DNA, primary screen, biochemical, fluorescence polarization, FAM-LBS DNA, MBP-C-LANA, single point; Kaposi's sarcoma herpesvirus LANA C-terminal domain (residues 932-1162) DNA binding; inhibition, % at 9 µM; hit rate 0.078% among 340,000;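 active = highest replicate inhibition at or above 60% at 9 µM, even if other replicates fall short; inactive = all replicates below 60% inhibition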;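 note: 0% = neutral control wells and 100% = 4 µM acridine orange control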
# Keap1 Kelch bind – Keap1 Kelch domain binders by thermal stabilisation, dose response, biophysical, thermal shift, RT-PCR instrument, cherry-pick | shares compounds with Keap1-Nrf2 PPI | delta Tm; hits give high values | max delta Tm, degrees C | hit rate 8% among 400; in the data active = max delta Tm above about 0.48 degrees C
# Dye-only ctr – Sypro Orange dye melt without protein, dose response, artefact control for Keap1-Nrf2 interaction inhibitor project, biochemical, thermal shift counterscreen, cherry-pick; delta Tm, degrees C (no concentration beside the values); 140 tested, under 10 active; Sypro Orange dye-only thermal melt, no protein, delta Tm; top dose 26 µM; AID 651858, 2012; shares compounds with Keap1-Nrf2 PPI;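 active = at highest dose tested, delta Tm positive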
# An asterisk follows results filed as active; . = not tested or not shown. This is a sample that favours compounds with a hit; in the whole collection about 0.98% have one here.
SMILES,LANA-H2B inh,Keap1-Nrf2 PPI,RTF Ca sens inh,cardiac RTF act,LANA DNA inh,Keap1 Kelch bind,others
CCC(=O)c1cn(CC(=O)Nc2ccc(OC)cc2)c2ccccc12,8,55*,-5,2,26,0.01,
CN(C)S(=O)(=O)c1cccc(NC(=O)Cc2ccc(Cl)cc2)c1,-1,5,-1,0,1,.,
Cc1cscc1NC(=O)/C=C/C(=O)O,-4,33*,.,.,18,-0.18,
Cc1ccc(S(=O)(=O)N2C(=O)C(c3ccccc3)SC2=Nc2ccccc2)cc1 (stereo not given),4,1,-2,-1,0,.,
O=C1N=c2ccc(Br)cc2=C1c1sc(=S)n(NS(=O)(=O)c2ccccc2)c1O,1,53*,7,1,0,2.7*,Dye-only ctr=-26
N/C(=N/OC(=O)c1ccc(Cl)cc1)c1ncc([N+](=O)[O-])s1,5,22*,.,.,10,-0.1,Dye-only ctr=-28
CN(C)c1ccc(/C=N/NC(=O)CCC(=O)NCc2ccccc2)cc1,5,53*,1,-1,5,-0.19,
Cc1ccc(O)c(C(=O)c2cnc3c(c2)c(C)nn3-c2ccccc2)c1,1,23*,-7,-8,1,-0.1,Dye-only ctr=-28
COC(=O)c1ccccc1NC1=C/C(=N\S(=O)(=O)c2cccs2)c2ccccc2C1=O,-1,-1,-1,1,0,.,
Cc1nn(-c2ccccc2Cl)c(Cl)c1/C=N/Nc1nc2ccccc2s1,-1,34*,-23,-5,4,-0.11,
N#Cc1c(SCC(=O)Nc2nncs2)sc2c(O)cc(=O)[nH]c12,-1,21*,-12,-5,20,0.19,Dye-only ctr=-32
COc1ccc(Nc2nc3ccccc3nc2-n2nc(C)cc2C)cc1,-10,43*,3,-5,14,-0.16,
Cc1nnc(NC(=O)c2ccc3c(c2)NC(=O)CS3)s1,2,18*,4,-5,0,-0.13,
CCCCCCOC(=O)C(C#N)c1nc2ccccc2nc1N1CCOCC1 (stereo not given),-1,20*,-2,2,17,-0.12,
NS(=O)(=O)c1ccc(NC(=O)NC2CC(=O)N(c3ccc4c(c3)OCCO4)C2)cc1 (stereo not given),-1,-1,-21,3,0,.,
CCCc1nc2oc3cc(OC)ccc3c(=O)c2c(=O)n1Cc1ccco1,4,14*,-4,2,0,-0.19,
C=CCOc1ccc(C=NNc2ccc(S(=O)(=O)Nc3ccccc3C(=O)O)cc2[N+](=O)[O-])cc1OC,0,13*,0,-9,14,0.91*,
Cc1cccc(C)c1NC(=O)CSc1nnc(-c2ccco2)c(-c2ccco2)n1,6,46*,8,-12,105*,0.29,Dye-only ctr=-27
CCN(CC)c1ccc(C2NC(=O)c3ccccc3N2)cc1 (stereo not given),.,-1,1,-5,0,.,
COc1ccc(NC(=O)NS(=O)(=O)c2ccc(C)cc2)cn1,68*,77*,-491,348*,104*,-0.13,
NC(=O)CC(NC(=O)Cc1cccc2ccccc12)c1ccc(NCc2ccccc2)c([N+](=O)[O-])c1 (stereo not given),-3,22*,2,-1,18,-0.11,
CCC(C(=O)NC1CCCCC1)n1nc(C)c2c(C)n(-c3ccccc3)nc2c1=O (stereo not given),1,0,-11,5,-2,.,
Cc1nnc(SCC2=C(C(=O)O)N3C(=O)C(NC(=O)COc4ccccc4)C3SC2)s1 (stereo not given),.,-4,-1,3,2,.,
Cc1ccc(-n2c(=O)c3sccc3n(CC(=O)NC3CCCC3)c2=O)cc1,-2,0,-7,4,-2,.,
C=CCn1cccc(C(=O)Nc2ccc(OC)c(Cl)c2)c1=O,-3,48*,-8,32*,-2,-0.06,
SMILES,LANA-H2B inh,Keap1-Nrf2 PPI,RTF Ca sens inh,cardiac RTF act,LANA DNA inh,Keap1 Kelch bind,others
O=C(CN1CCN(C(=O)c2cccc(F)c2)CC1)NC1CCCCC1,2,.,.,.,.,.,
COc1ccc(C(C)(C)C)cc1NC(=O)c1c(C)noc1C,5,-5,0,3,0,.,
Cc1nc(-c2ccc(S(=O)(=O)N3CCCN(CCc4ccccc4)CC3)s2)cs1,-4,63*,.,.,30,-0.22,
C=CCN1C(=O)/C(=C2/Sc3ccc(OC)cc3N2C)SC1=Nc1ccccc1,0,0,-8,0,1,.,
COc1ccc2nc3ccccc3[n+]([O-])c2c1,.,39*,-33,23,50,-0.14,
Cc1cc(C)c2nc3sc(C(=O)N4CCOCC4)c(N)c3cc2c1,-6,14*,-6,-1,-1,-0.17,
C/C=C(\C)C(=O)OC1[C@H](OC(C)=O)C2(CO)C(CC1(C)C)C1=CCC3C4(C)CCC(O[C@@H]5O[C@H](C(=O)O)[C@@H](O[C@@H]6O[C@H](CO)[C@@H](O)[C@H](O)[C@H]6O)[C@H](O)[C@H]5O[C@H]5O[C@H](CO)[C@@H](O)[C@H](O)[C@H]5O)[C@](C)(CO)C4CCC3(C)[C@]1(C)C[C@H]2O (stereo not given in full),.,4,-4,0,4,.,
OC(C#CCCN1CCCCC1)(c1ccccc1)c1ccccc1,-3,3,.,.,2,.,
CC1CC(C)CN(C(=O)Cn2c(=O)n(CCCC(=O)NCc3ccco3)c(=O)c3sccc32)C1 (stereo not given),-5,-2,-13,-9,-1,.,
C[C@]12c3[nH]c4ccccc4c3CCN1C(=O)C(CC(=O)NCc1cccc(C(F)(F)F)c1)C[C@@H]2C(=O)N1CCCCC1 (stereo not given in full),-2,3,-10,-8,1,.,
Cc1ccc(NC(=O)/C(C#N)=C(\N)C(Cl)(Cl)Cl)nc1,15,38*,-23,7,34,-0.01,
COc1ccc(-c2c(C#N)c(N)nc3sc(C(=O)c4ccccc4)c(N)c23)cc1,5,-8,-19,19,2,.,
CN(C)c1ccc2cc(S(=O)(=O)O)cc(O)c2c1,.,12*,-3,7,54,1.3,
Cc1ccc(/C=C2/SC(=S)N(CCC(=O)N3CCN(C)CC3)C2=O)cc1,0,-3,1,0,-1,.,
Cc1ccc(C(=O)N/C(=C\c2ccc(-c3ccccc3[N+](=O)[O-])o2)C(=O)NCCCN(C)C)cc1,7,14*,-12,11,32,0.02,
CCC(C)C1/C=C\CC(NC(=O)OCC2c3ccccc3-c3ccccc32)CC(=O)N1Cc1ccccc1 (stereo not given),.,-7,-4,-3,0,.,
NC(=O)c1cc2ccc(O)cc2oc1=NCc1ccccc1,.,16*,-67,60*,22,-0.14,Dye-only ctr=-26
CCCCC1OC2(C)OC(=N)C1(C#N)C(C#N)(C#N)C2c1ccccc1 (stereo not given),10,30*,-18,17,57,-0.12,
